PD-1 reverse act: activators reversing PD-1 mediated T-cell inhibition | 29,000 tested, under 10 active | activation, % (test concentration not listed) | primary human CD4 T cells, PD-L1 beads, CellTiter-Glo 96 h; call rule not given here;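 further: 0% = median vehicle wells and 100% = positive control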
U2OS ROS induce: cancer cell ROS induction | U2OS ROS induction, H2DCF-DA fluorescence | ROS induction (% of piperlongumine), % at 10 µM | 46,000 compounds, 2% hits | AID 624156; in the data active means ROS induction above about 79%, passing the limit was not always enough; inconclusive means no clear call, values can overlap the other calls;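 further: 0% = DMSO vehicle median and 100% = reference compound median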
YB-1 expression: YB-1 expression inhibition | 30,000 compounds, 0.37% hits | delta delta Cp (YB-1 minus CDIP) (no concentration beside the values) | AID 434959 | U2OS, qRT-PCR YB-1 vs CDIP delta delta Cp, 16 h; hits give high values; zero = DMSO, each unit about twofold;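 active means delta delta Cp rounded down to an integer at or above 3, about 3 SD of DMSO wells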;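 further: higher means less YB-1 transcript or more CDIP transcript relative to DMSO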
Numbers without * were called inactive. Most compounds without a hit are left out; they make up all but 2.1% or so of the library.

How did COc1ccc(S(=O)(=O)N(C)C[C@@H]2OCc3cn(nn3)CCCC(=O)N([C@H](C)CO)C[C@@H]2C)cc1 do in these assays?
U2OS ROS induce: 36; YB-1 expression: -0.33

Results for CC1=CC(C)C2COC(c3ccccc3OCc3ccccc3)C1C2C (centres undefined) ?
PD-1 reverse act: 8; U2OS ROS induce: 11; YB-1 expression: 0.068

How did C[C@@H]1CN([C@@H](C)CO)C(=O)Cc2cc(NC(=O)Nc3ccc(F)cc3)ccc2O[C@@H]1CN(C)C(=O)Nc1ccc2c(c1)OCO2 do in these assays?
U2OS ROS induce: -15; YB-1 expression: 0.033

How did CCOC(=O)c1cc(-c2ccnn2S(=O)(=O)c2cccc(C(F)(F)F)c2)on1 do in these assays?
U2OS ROS induce: 184*

Results for O=C1O[C@H](c2ccccc2)[C@H](c2ccccc2)N2[C@H]1[C@@H](C(=O)N1CCN(c3ncccn3)CC1)[C@]1(C(=O)Nc3ccc(C#CC4(O)CCCCCC4)cc31)[C@H]2c1ccc(OCCO)cc1 ?
U2OS ROS induce: 25; YB-1 expression: -0.033

What do the screens show for `C[C@@H]1CN([C@@H](C)CO)C(=O)c2cc(N(C)C)ccc2O[C@@H]1CN(C)Cc1ccc(-c2ccccc2)cc1`?
PD-1 reverse act: 0; U2OS ROS induce: -2; YB-1 expression: 0.37

How did COCCOC(=O)N1C(=O)[C@@]2(c3cc(C#CCNC(N)=O)ccc31)[C@H](c1ccccc1OCCO)N1[C@H](c3ccccc3)[C@H](c3ccccc3)OC(=O)[C@H]1[C@@H]2C(N)=O do in these assays?
U2OS ROS induce: -4; YB-1 expression: -0.13

How did O=C1O[C@@H](c2ccccc2)[C@@H](c2ccccc2)N2[C@@H](c3ccc(O)cc3)[C@]3(C(=O)Nc4ccccc43)[C@@H](C(=O)NC[C@H](O)c3ccccc3)[C@H]12 do in these assays?
U2OS ROS induce: 5; YB-1 expression: -0.51

How did C[C@H](CO)N1C[C@H](C)[C@@H](CN(C)C(=O)NC2CCCCC2)Oc2c(NC(=O)c3nc4ccccc4s3)cccc2C1=O do in these assays?
PD-1 reverse act: -1; U2OS ROS induce: 69; YB-1 expression: -0.13

What do the screens show for `CC(=O)N1CCOc2cc(S(=O)(=O)N3CCCCC3C)ccc21` (centres undefined)?
U2OS ROS induce: -4

How did C[C@@H]1CN([C@H](C)CO)C(=O)Cc2cc(NC(=O)Nc3ccc4c(c3)OCO4)ccc2O[C@H]1CN(C)C do in these assays?
PD-1 reverse act: 0; U2OS ROS induce: -1; YB-1 expression: 11*

How did C[C@@H]1CN([C@H](C)CO)C(=O)c2cc(NC(=O)Cc3cn(C)c4ccccc34)ccc2O[C@H]1CN(C)Cc1ccc(-c2ccccc2)cc1 do in these assays?
PD-1 reverse act: -4; U2OS ROS induce: 58; YB-1 expression: 0.096

What do the screens show for `Cc1ccc(S(=O)(=O)N(C)C[C@@H]2Oc3ccc(NC(=O)c4ccncc4)cc3CC(=O)N([C@@H](C)CO)C[C@@H]2C)cc1`?
PD-1 reverse act: -1; U2OS ROS induce: -4; YB-1 expression: -0.088

How did COc1cc(O)c2c(=O)c(-c3ccc(O)cc3)coc2c1 do in these assays?
U2OS ROS induce: 16; YB-1 expression: 3*

Results for COc1ccc(Cl)c(C(=O)OCC(=O)Nc2ccc(F)cc2)c1 ?
U2OS ROS induce: -1

How did COC(=O)c1sc2ccccc2c1NC(=O)c1ccc(S(=O)(=O)N(C)c2ccccc2)cc1 do in these assays?
U2OS ROS induce: 8

What do the screens show for `CC1=C(C/C=N/NC(=O)CCCCCCC(=O)Nc2ccccc2O)C(C)(C)CCC1`?
U2OS ROS induce: 33; YB-1 expression: 0.21

What do the screens show for `COc1cc(C2NC(=S)NC(C)=C2C(=O)Nc2ccccc2Cl)ccc1OCC#N` (centres undefined)?
PD-1 reverse act: -3; U2OS ROS induce: 103*

What do the screens show for `COc1ccc(C#Cc2ccc3c(c2)[C@]2(C(=O)N3)[C@H](C(=O)N3CCc4cc(OC)c(OC)cc4C3)[C@H]3C(=O)O[C@H](c4ccccc4)[C@H](c4ccccc4)N3[C@@H]2c2ccccc2OCCO)cc1`?
U2OS ROS induce: 17; YB-1 expression: -0.17

What do the screens show for `C[C@H](CO)N1C[C@H](C)[C@@H](CN(C)S(=O)(=O)c2ccc(Oc3ccccc3)nc2)OCc2cnnn2CCCC1=O`?
U2OS ROS induce: 2; YB-1 expression: 0.069

Results for O=C(Oc1ccccc1)Oc1ccc2oc(=O)sc2c1 ?
PD-1 reverse act: -2; U2OS ROS induce: 6; YB-1 expression: 0.079

Results for C=C1CCC(O)/C(C)=C\CC(C(C)C)C(OC2OC(COC(C)=O)C(O)C(O)C2O)C1 (centres undefined) ?
PD-1 reverse act: 1; U2OS ROS induce: -6; YB-1 expression: 1.3

What do the screens show for `COc1cc2c(cc1OC)CN(C(=O)[C@@H]1[C@H]3C(=O)O[C@H](c4ccccc4)[C@H](c4ccccc4)N3[C@H](c3ccccc3OCCO)[C@@]13C(=O)Nc1ccc(C#CCNC(N)=O)cc13)CC2`?
U2OS ROS induce: 18; YB-1 expression: 0.11

Results for CCc1n[nH]c(=S)c2cc3sccc3n12 ?
U2OS ROS induce: 14

What do the screens show for `C[C@@H]1CN([C@H](C)CO)C(=O)Cc2cc(NC(=O)Nc3ccc4c(c3)OCO4)ccc2O[C@H]1CN(C)CC1CC1`?
PD-1 reverse act: 1; U2OS ROS induce: 128*; YB-1 expression: -0.14

Results for CC(=O)c1cccc(NC(=O)CCN2C(=O)c3ccccc3S2(=O)=O)c1 ?
PD-1 reverse act: 2; U2OS ROS induce: -10

Results for Cc1ccc(S(=O)(=O)N(C)C[C@@H]2Oc3ccc(NC(=O)Nc4ccc(C(F)(F)F)cc4)cc3CC(=O)N([C@@H](C)CO)C[C@@H]2C)cc1 ?
PD-1 reverse act: -7; U2OS ROS induce: 98*; YB-1 expression: 0.041

How did C[C@@H]1CCCCO[C@@H](CN(C)S(C)(=O)=O)[C@@H](C)CN([C@H](C)CO)C(=O)c2cc(NC(=O)Cc3ccccc3)ccc2O1 do in these assays?
PD-1 reverse act: 2; U2OS ROS induce: 84*; YB-1 expression: -0.36

What do the screens show for `C[C@@H]1CN([C@H](C)CO)C(=O)Cc2cc(NC(=O)Nc3ccccc3)ccc2O[C@@H]1CN(C)Cc1ccc(C(=O)Nc2ccccc2N)cc1`?
PD-1 reverse act: 0; U2OS ROS induce: 102*; YB-1 expression: 0.27

What do the screens show for `C[C@@H]1CN([C@H](C)CO)C(=O)c2cccc(NC(=O)Nc3ccc(F)cc3)c2O[C@H]1CN(C)Cc1ccc2c(c1)OCO2`?
PD-1 reverse act: -5; U2OS ROS induce: 87*; YB-1 expression: -0.53

Results for Cc1cc(-c2nc(-c3ccnn3S(=O)(=O)c3cccc(C(F)(F)F)c3)cs2)no1 ?
U2OS ROS induce: 29

Results for C[C@H]1CC[C@@H]2[C@@H](C(=O)c3c(O)c([C@]4(O)CC[C@@H](O)[C@H]5O[C@H]54)c[nH]c3=O)[C@@H](C)C=C[C@H]2C1 ?
PD-1 reverse act: -22; U2OS ROS induce: -4; YB-1 expression: -0.36

How did Nc1ncnc2c1ncn2C1OC(CO)[C@H](O)[C@@H]1S (some centres undefined) do in these assays?
PD-1 reverse act: 0; U2OS ROS induce: 0; YB-1 expression: 0.24

How did COc1cccc(NC(=O)N(C)C[C@H]2OCc3cn(nn3)CCCC(=O)N([C@H](C)CO)C[C@H]2C)c1 do in these assays?
U2OS ROS induce: -4; YB-1 expression: -0.24

What do the screens show for `O=C(CCCCC(=O)N/N=C/C1=CCCCC1)NO`?
U2OS ROS induce: 14; YB-1 expression: 0.065

What do the screens show for `COc1ccc(S(=O)(=O)Nc2cccc3c2O[C@H](CN(C)Cc2ccc(Cl)c(Cl)c2)[C@H](C)CN([C@@H](C)CO)C3=O)cc1`?
PD-1 reverse act: -2; U2OS ROS induce: 84*; YB-1 expression: -0.0042

Results for O=C(Nc1cccc(F)c1)C1CCN(c2ncnc3c2sc2cccc(F)c23)CC1 ?
U2OS ROS induce: 111*

Results for C=C1C(=O)O[C@H]2[C@H]1C[C@H](OC(=O)/C(C)=C\C)/C(C)=C\CC[C@@]1(C)O[C@@H]21 ?
PD-1 reverse act: -15; U2OS ROS induce: 139*; YB-1 expression: -0.29

Results for CC(=O)OCC1=C[C@@H](O)[C@@H]2C=CO[C@@H](OC3OC(CO)C(O)C(O)C3O)[C@H]12 (some centres undefined) ?
PD-1 reverse act: 1; U2OS ROS induce: -10; YB-1 expression: 2.3

Assay outcomes: PubChem BioAssay, Broad Institute
